This note sets out measurements from the GenesisPotency data set.

The whole screen tested about 290,000 compounds, of which about 3,000 (1%) were called active. Cut-off read from the data, not from the text of the source: active = inhibition mostly above about 36% (no sharp cut-off); inactive = mostly below about 34%. Many of the other results were omitted from the sample, so actives are more common in it than they were.

This assay concerns the target T1, Nucleotide-binding oligomerization domain-containing protein 1, Homo sapiens (UniProt Q9Y239).
T1 sequence (whole entry): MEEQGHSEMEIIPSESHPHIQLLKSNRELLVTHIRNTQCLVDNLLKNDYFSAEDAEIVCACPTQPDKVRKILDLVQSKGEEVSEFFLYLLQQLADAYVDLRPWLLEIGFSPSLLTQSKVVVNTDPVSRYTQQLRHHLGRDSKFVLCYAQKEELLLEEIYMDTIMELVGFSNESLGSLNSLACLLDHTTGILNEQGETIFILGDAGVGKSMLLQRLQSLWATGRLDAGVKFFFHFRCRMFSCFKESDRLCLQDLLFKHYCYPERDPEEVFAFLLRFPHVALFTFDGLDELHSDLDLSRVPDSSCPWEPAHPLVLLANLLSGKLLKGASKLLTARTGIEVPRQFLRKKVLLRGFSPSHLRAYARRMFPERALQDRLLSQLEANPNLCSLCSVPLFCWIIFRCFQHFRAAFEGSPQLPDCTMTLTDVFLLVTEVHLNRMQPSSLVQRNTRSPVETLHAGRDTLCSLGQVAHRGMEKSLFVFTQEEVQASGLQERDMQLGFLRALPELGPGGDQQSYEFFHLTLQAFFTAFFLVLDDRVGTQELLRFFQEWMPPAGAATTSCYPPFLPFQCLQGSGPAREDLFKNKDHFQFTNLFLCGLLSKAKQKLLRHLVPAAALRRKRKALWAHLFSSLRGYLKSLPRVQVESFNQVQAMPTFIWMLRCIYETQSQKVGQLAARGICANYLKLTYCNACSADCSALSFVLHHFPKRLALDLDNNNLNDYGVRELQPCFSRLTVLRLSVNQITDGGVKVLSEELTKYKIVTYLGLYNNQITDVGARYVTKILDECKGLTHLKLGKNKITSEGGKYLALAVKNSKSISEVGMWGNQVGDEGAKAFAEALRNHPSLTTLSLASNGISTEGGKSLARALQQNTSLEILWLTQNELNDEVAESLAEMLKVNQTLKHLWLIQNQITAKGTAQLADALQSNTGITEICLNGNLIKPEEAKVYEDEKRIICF
In words: NOD1 signaling inhibitors, primary screen, cell-based, luminescence, uHTS (AID 1578).
For the compound `N#CC1=C(SCC(=O)NC23CC4CC(CC(C4)C2)C3)NC(=O)C(C#N)C12CCCCC2` (stereo not drawn), the outcome was active.
Regarding `Cc1ccc2c(c1)[nH]c1c(N3CCN(Cc4ccccc4)CC3)ncnc12`, the result was active.
On to `COc1cc(Nc2nc3ccccc3nc2NS(=O)(=O)c2ccc([N+](=O)[O-])cc2)cc(OC)c1OC`, for which the outcome was active.
`Nc1ncnc(N2CCc3ccccc32)c1[N+](=O)[O-]`: the outcome was active.
Turning to `Cc1ccc(NC(=O)CSc2nn(-c3ccccc3)c(=S)s2)cc1S(=O)(=O)N(C)C`, the call was active.
Consider `COc1ccc(-c2[nH]ncc2-c2ccc3c(c2)OCCO3)c(O)c1`, for which the outcome was active.
Take `COc1ccc(-n2nc(C#N)c(Cl)cc2=O)cc1`: the compound was classed as active.
`COc1ccc(CS(=O)/C(Cl)=C(/Cl)C(=O)Nc2ccc(OC)nc2)cc1` (stereo not drawn): the call was active.
For `C=CCN(CC=C)C(=S)NC(=O)c1ccc(-c2ccccc2)cc1` the value was “active”; for `c1ccc(CCc2nn3c(-c4ccncc4)nnc3s2)cc1`, “active”; for `O=C(Nc1ccc(CN2CCOCC2)cc1)c1ccc(-c2ccc(Cl)cc2Cl)o1`, “active”.
`COc1ccc(N(C(=O)CCl)C(C(=O)NCCc2ccccc2)c2cccs2)cc1` (stereo not drawn): the result was active.
For `COc1ccc2c(c1)c(C(C)=O)c(C)n2-c1ccc(C(C)=O)cc1`, the result was active.
Take `O=C(NCc1ccco1)c1nc2c(nnn2Cc2ccccc2Cl)c(=O)[nH]1`: the compound was called active.
On to `C=CCSc1nc2ccccc2n1C(=O)/C=C/c1ccc(OC)c(OC)c1`, for which the compound was called active.
Turning to `COc1cccc2sc(Nc3nc(-c4ccccn4)cs3)nc12`, the result was active.
For the compound `CC(=O)c1cccc(NS(=O)(=O)c2ccc(-c3cnc(C4CC4)o3)cc2)c1`, the result was active.
For the compound `O=C(Nc1nc(-c2ccccc2)cs1)c1ccc2c(=O)n3c(nc2c1)CCCCC3`, the outcome was active.
In the case of `CCN(c1ccc(OC)cc1)c1ncnc2nc[nH]c12`, the compound was called active.
Regarding `O=c1cc(C(F)(F)F)nc(SCc2cccc3ccccc23)[nH]1`, the call was active.
On to `O=C(NC1CCCCC1)c1sc(=S)n2c1[nH]c(=O)c1ccccc12`, for which the call was active.
Take `CCOc1ccc2nc(NC(=O)c3ccccn3)sc2c1`: the outcome was active.
Regarding `Cn1c(=NC(=O)CCl)sc2ccccc21`, the result was active.
The entry for `CCOc1cc(C)c(Cl)cc1S(=O)(=O)n1nnc2ccccc21` is “active”.
Consider `O=C(c1ccc(S(=O)(=O)c2cccc(Cl)c2)c([N+](=O)[O-])c1)N1CCN(Cc2ccccc2)CC1`, for which the compound was classed as active.
For the compound `Clc1ccccc1C1=Nn2c(nnc2-c2ccncc2)SC1`, the compound was called active.
Regarding `CCCCCCCCC[n+]1cccc2c3ccccc3ccc21.[Br-]`, the call was active.
Take `Cc1ccc(S(=O)(=O)Nc2cccc3ncccc23)s1`: the outcome was active.
For the compound `COc1ccccc1C(=O)Nc1nc2ccccc2[nH]1`, the compound was called active.
Regarding `Cc1ccc2[nH]c3c(N4CCc5ccccc5C4)ncnc3c2c1`, the call was active.
For `Cn1ncc2c(N3CCN(c4ccc(Cl)c(Cl)c4)CC3)ncnc21`, the outcome was active.
In the case of `COc1ccc(-c2cn[nH]c2-c2ccc(O)cc2O)cc1`, the compound was called active.
`COc1ccc(-c2cc(N)n(S(=O)(=O)c3c(F)c(F)c(F)c(F)c3F)n2)cc1OC`: the call was active.
As to `Cc1cccc(-c2nnc(NC(=O)c3ccc(Cl)cc3)o2)c1`, the compound was called active.
With `COc1ccc(C(=O)CN2C(=O)c3ccccc3S2(=O)=O)cc1`, the compound was classed as active.
Turning to `CC1CCc2c(sc(NC(=O)CSc3ncn[nH]3)c2C#N)C1` (stereo not drawn), the call was active.
As to `CCCn1c(SCC(=O)Nc2nc3c(s2)CCCC3)nc2c1c(=O)n(C)c(=O)n2C`, the call was active.
Regarding `COc1ccc(-c2cncnc2-c2ccc(OC)cc2O)cc1`, the compound was classed as active.
Consider `Cc1cccc(N(Cc2cc(=O)[nH]c3ccccc23)C(=O)CCl)c1`, for which the outcome was active.
The entry for `O=C(CSc1n[nH]c(-c2ccccn2)n1)Nc1ccc(Cl)cc1` is “active”; for `O=C(Cn1ncc(Cl)c(Cl)c1=O)c1ccc(Cl)cc1` it is “active”.
For `COc1ccc(Nc2ncnc3ccc(Br)cc23)cc1OC`, the call was active.
Take `S=C(Nc1ccc(Cl)c(Cl)c1)NC1CCCCC1`: the compound was classed as active.
Regarding `Cc1ccc(NC(=O)CSc2ncnc3ccccc23)cc1S(=O)(=O)N1CCOCC1`, the call was active.
For `CC1Cc2ccccc2N1S(=O)(=O)c1cccc(C(=O)N2CCN(c3ncccn3)CC2)c1` (stereo not drawn) the value was “active”; for `CN(c1ccccc1)S(=O)(=O)c1cccc(NC(=O)c2cc(=O)c3ccccc3o2)c1`, “active”.
Regarding `COc1ccc(Oc2ccccc2/C=N/O)cc1`, the compound was called active.
`Cc1cc(C)cc(NC(=O)CSc2nnc(Cc3cccn3C)n2-c2ccc(F)cc2)c1`: the call was active.
Consider `COc1ccccc1N1CCN(C(=O)C2CCCN(S(=O)(=O)c3ccc4c(c3)oc(=O)n4C)C2)CC1` (stereo not drawn), for which the result was active.
Turning to `O=C(OCn1ncc(Br)c(Br)c1=O)c1c(F)cccc1F`, the call was active.
The entry for `O=C(OCn1ncc(Br)c(Br)c1=O)c1ccccc1Cl` is “active”; for `CC1=C(C(=O)OCc2ccc3c(c2)OCO3)C(c2ccccc2)NC(=O)N1` (stereo not drawn) it is “active”.
Consider `O=C(NC(=C(Cl)Cl)S(=O)(=O)c1ccc(Cl)cc1)c1ccccc1`, for which the call was active.
Regarding `NC(=O)c1sc2nc3c(c(-c4ccccc4)c2c1N)CCC3`, the compound was called active.
As to `O=c1[nH]c(-c2ccccn2)nc2sc(-c3ccccc3)cc12`, the compound was classed as active.
For `C=CCSc1nsc(NC(=O)Nc2cccc(C(C)=O)c2)n1`, the outcome was active.
For the compound `Cc1cc(C)c(C)c(S(=O)(=O)N2CCN(c3ncnc4sc(C)c(C)c34)CC2)c1C`, the compound was called active.
The entry for `COC(=O)c1ccc2c(c1)C(C)(C)C(/C=C/c1ccc(O)cc1)=[N+]2C.[I-]` is “active”; for `N#C/C(=C(/O)COc1ccc(Cl)cc1)c1nc2ccccc2s1` it is “active”; for `Cc1sc2ncnc(Sc3nnnn3-c3ccc(Cl)cc3)c2c1C` it is “active”.
`COc1ccc(NC(=O)/C(Cl)=C(/Cl)S(=O)Cc2ccc(C)cc2)cn1` (stereo not drawn): the compound was classed as active.
Take `O=S(=O)(Nc1cccc2ncccc12)c1cccs1`: the compound was classed as active.
As to `Cc1csc2c(N3CCN(C(=S)Nc4ccc(C(F)(F)F)cc4)CC3)ncnc12`, the outcome was active.
Take `Cc1sc2nc(CSc3ccccc3)nc(N3CCC(C(N)=O)CC3)c2c1C`: the call was active.
For `COc1cc(/C=C/c2ccc3cccc(O)c3n2)cc(OC)c1OC`, the call was active.
Regarding `Cc1ccccc1Oc1cc(-n2ncc(Cl)c(Cl)c2=O)ncn1`, the result was active.
The entry for `N#C/C(=C(/O)COC(=O)CSc1ccc2ccccc2c1)c1nc2ccccc2[nH]1` is “active”; for `Cc1ccc(NC(=O)c2cc3c(s2)CCCC3)cc1S(=O)(=O)Nc1ccccc1Cl` it is “active”.
Take `Cc1cc2c(NCc3ccccc3)ncnc2s1.Cl`: the call was active.
Consider `N#CCCS(=O)(=O)c1nnnn1-c1ccccc1`, for which the compound was called active.
The entry for `O=[N+]([O-])c1cc(Cl)c(O)c2ncccc12` is “active”; for `O=C(CNC(=O)OCc1ccccc1)Oc1cc2oc(=O)cc(-c3ccccc3)c2cc1Cl` it is “active”.
For the compound `CCOc1ccc(Nc2nc(N)nc(CCl)n2)cc1`, the compound was called active.
`c1cc(-c2nnc3sc(C4CCCCC4)nn23)ccn1`: the compound was classed as active.
With `CCOC(=O)/C=C/C(=O)Nc1cccc([N+](=O)[O-])c1`, the compound was classed as active.
Take `Cc1[nH]c(=O)c(C(=O)/C=C/c2ccccc2F)c2c1CCCC2`: the compound was called active.
Consider `CCCC(Oc1ccc(Br)cc1)c1nc2c3cc(OC)c(OC)cc3nc(=S)n2[nH]1` (stereo not drawn), for which the outcome was active.
Consider `Cc1ccc(N(Cc2cc(=O)[nH]c3ccccc23)C(=O)CCl)cc1`, for which the compound was called active.
For `CC(=O)N1CCCc2cc(S(=O)(=O)N3CCCC(C(=O)N4CCN(c5cccc(Cl)c5)CC4)C3)ccc21` (stereo not drawn), the compound was called active.
As for `CCc1ccc(NC(=O)C2CCN(S(=O)(=O)c3ccc4c(c3)CC(C)N4C(C)=O)CC2)cc1` (stereo not drawn), the compound was called active.
Consider `CC1=C(C(=O)OCc2ccc3c(c2)OCO3)C(c2ccc(F)cc2)NC(=O)N1` (stereo not drawn), for which the outcome was active.
`O=[N+]([O-])c1cc(S(=O)(=O)Nc2cccc(C(F)(F)F)c2)ccc1-n1nnc2ccccc21`: the compound was called active.
As to `Cc1cccc(Cc2cnc(N3C(=N)SC(C)C3=O)s2)c1` (stereo not drawn), the outcome was active.
As to `CC(Nc1ncnc2ccccc12)c1ccccc1` (stereo not drawn), the outcome was active.
On to `Cc1cccc(NC(=O)/C=C/c2ccc([N+](=O)[O-])s2)c1`, for which the call was active.
For the compound `CCCc1ccc(-c2c(C)sc(NC(=O)c3ccnn3C)c2C#N)cc1`, the call was active.
Regarding `COCC1CCN(C(=O)c2cc(COc3cccc4cnccc34)on2)CC1`, the outcome was active.
`Cc1c([N+](=O)[O-])c2ccc(O)cc2n1-c1ccccc1`: the compound was classed as active.
Take `COc1ccc(Nc2cc(Nc3cc(OC)c(OC)c(OC)c3)ncn2)cc1`: the result was active.
For `CCC(C)N(CC(=O)Nc1cccc(C)c1C)C(=O)CCl` (stereo not drawn) the value was “active”; for `COc1ccccc1-c1cc(C(F)(F)F)nc(S(C)(=O)=O)n1`, “active”; for `C/C(=N\NC(=O)C1COc2ccccc2O1)c1ccccn1` (stereo not drawn), “active”.
As to `O=S1(=O)C=C(Sc2nc3ccccc3s2)c2ccccc21`, the compound was called active.
Consider `COc1ccc2ncn(-c3ccccc3)c2c1`, for which the compound was classed as active.
The entry for `OCCCNc1cc(-c2ccnc(Nc3cccc(Cl)c3)n2)ccn1` is “active”; for `CC(C)(C)c1ccc(-c2noc(CCC(=O)Nc3cccnc3)n2)cc1` it is “active”.
Regarding `Cc1csc2ncnc(N3CCN(S(=O)(=O)c4cccc(C(F)(F)F)c4)CC3)c12`, the call was active.
As for `CC(C)Cn1c(N)c(C(=O)CSc2ccc3c(c2)OCCO3)c(=O)n(C)c1=O`, the call was active.
In the case of `O=C(CSc1cccc2cccnc12)Nc1ccc(S(=O)(=O)N2CCOCC2)cc1`, the call was active.
With `Cc1csc2ncnc(N3CCN(C(=S)Nc4ccc(C(F)(F)F)cc4)CC3)c12`, the result was active.
Turning to `COc1cccc(C(=O)Nc2nc(-c3ccccc3)c(-c3ccccc3)o2)c1`, the outcome was active.
On to `Cc1ccc(S(=O)(=O)Nc2nc3ccccc3nc2Nc2cccc(S(=O)(=O)N3CCCC3)c2)cc1`, for which the outcome was active.
With `COc1cccc(CNc2ncnc3cc(Cl)ccc23)c1`, the call was active.
As for `CN(C)S(=O)(=O)c1cccc(NC(=O)CSc2cccc3cccnc23)c1`, the call was active.
`COCC1CCCN(C(=O)c2cc(COc3ccc4ncccc4c3)on2)C1` (stereo not drawn): the compound was called active.
For `COc1ccc(CCNc2cc(N3CCN(C(=O)c4ccccc4F)CC3)ccc2[N+](=O)[O-])cc1OC` the value was “active”; for `COc1cc(OC)c(N(C)S(=O)(=O)c2cccc(C(=O)OCC(=O)c3c[nH]c4ccccc34)c2)cc1Cl`, “active”; for `O=C(c1nnsc1S(=O)(=O)c1ccc(Cl)cc1)N1CCOCC1`, “active”.
